Pf Dd2 inh – inhibitors of Plasmodium falciparum Dd2 growth; activity change, % at 10 µM; hit rate 2.3% among 94,000; P. falciparum Dd2 growth, SYBR Green, 72 h; hits give low values; in the data active means activity change below about -80%; inconclusive means no clear call, values can overlap the other calls
T cruzi growth-1 – T. cruzi proliferation inhibition; hit rate 5.9% among 77,000; inhibition, % at 8.34 µM; T. cruzi beta-gal in NIH3T3, GalScreen luminescence, 90 h; AID 624255;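 active means mean inhibition above about 93%, with at least 55% of replicates each passing it, limit read from the data, passing the limit was not always enough; inconclusive means only one of those two conditions holds; inactive means neither condition holds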
C diff HTS – C. difficile growth inhibition | Clostridium difficile clinical isolate growth, OD600, 24 h; hits give low values | growth activity, negative = inhibition, % at 16 µg/mL (by protocol) | hit rate 0.25% among 86,000 | AID 1259249;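 active means mean growth activity at or below -80% and every replicate also at or below -80%; inconclusive means mean at or below -80% but some replicate above -80%; inactive means mean growth activity above -80%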;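 further: 0% = DMSO wells and -100% = levofloxacin 16 µg/mL wells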
T cruzi growth-2 – Trypanosoma cruzi proliferation inhibition; AID 651739; shares compounds with T cruzi growth-1; T. cruzi beta-gal in NIH3T3, GalScreen luminescence, 90 h; hit rate 72% among 5,600; inhibition, % at 8.35 µM;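 active means mean replicate inhibition above about 95% and at least 55% of replicates individually reaching it, limit read from the data; inconclusive means only one of the two criteria is met; inactive means neither criterion is met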
T cruzi growth-3 – inhibitors of T. cruzi proliferation | shares compounds with T cruzi growth-1 | T. cruzi beta-gal in NIH3T3, GalScreen luminescence, 90 h | inhibition, % at 2.09 µM | hit rate 21% among 5,600;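 active means mean inhibition above about 95%, with at least 55% of replicates also reaching it, limit read from the data; inconclusive means meets just one of the two conditions; inactive means meets neither condition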;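 further: plate controls were neutral control median for no effect and positive control median for full effect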
NIH3T3 tox – cytotoxicity in mouse NIH/3T3 fibroblasts; shares compounds with T cruzi growth-1; NIH/3T3 viability, CellTiter-Glo ATP luminescence, 90 h; cytotoxicity (signal decrease), % at 8.35 µM; hit rate 14% among 5,600;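 active means mean signal decrease across replicates above about 35% based on untreated-well scatter, with enough replicates individually passing, limit read from the data; inconclusive means no rule stated though some were filed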;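 further: 0% = median of neutral control wells and 100% = median of positive control wells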
3T3 cytotox 2 – cytotoxicity in mouse NIH/3T3 fibroblasts; shares compounds with T cruzi growth-1; NIH/3T3 viability, CellTiter-Glo ATP luminescence, 90 h; inhibition, % at 24.9 µM; hit rate 56% among 5,600;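 active means mean loss of cell viability signal at or above a set limit, and enough replicates individually reaching it; inconclusive means meets only the mean limit or only the replicate share; inactive means meets neither condition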;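 further: 0% = median of neutral control wells and 100% = median of positive control wells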
* marks the source's active call; other numbers are inactive results; ? = inconclusive; · = no result shown; + = active, no number. An excerpt weighted towards active compounds, which were near 6.8% of everything screened.

SMILES	Pf Dd2 inh	T cruzi growth-1	C diff HTS	T cruzi growth-2	T cruzi growth-3	NIH3T3 tox	3T3 cytotox 2
COc1cccc(CN2CCCCN3[C@H](CO)[C@H](c4ccc(-c5cccc(C#N)c5)cc4)[C@@H]3C2)c1	-63.5	110.9*	27.8	108.0*	100.8*	11.0	102.5*
COc1ccc(S(=O)(=O)N(C)C[C@@H]2OCCCC[C@H](C)Oc3ccc(NS(=O)(=O)c4ccc(F)cc4)cc3C(=O)N([C@H](C)CO)C[C@H]2C)cc1	-60.1	81.4	18.4	·	·	·	·
COCC#Cc1ccc([C@@H]2[C@@H](C#N)N(C(=O)NC3CCCCC3)[C@@H]2CO)cc1	-35.0	·	0.3	·	·	·	·
OC[C@H]1[C@H](c2ccc(-c3ccc(F)cc3)cc2)[C@@H]2CN(CCC(F)(F)F)CCCCN12	-64.9	44.7	35.9	·	·	·	·
C[C@@H]1CCCCO[C@@H](CN(C)S(=O)(=O)c2cccs2)[C@H](C)CN([C@H](C)CO)C(=O)c2cc(NC(=O)Nc3ccc(F)cc3)ccc2O1	-77.7	?	0.4	108.3*	41.5	-15.2	8.4
CC(C)CC#Cc1ccc2c(c1)O[C@H](CN(C)Cc1ccccn1)[C@H](C)CN([C@H](C)CO)S2(=O)=O	-64.2	115.5*	·	106.1*	55.9	12.5	107.3*
Cc1ccc(S(=O)(=O)N(C)C[C@@H]2Oc3c(NC(=O)CCCCCC(=O)Nc4ccccc4N)cccc3C(=O)N([C@H](C)CO)C[C@H]2C)cc1	-60.9	·	2.2	·	·	·	·
C[C@H]1CN([C@@H](C)CO)C(=O)c2c(c3ccccc3n2C)-c2ccccc2CO[C@@H]1CN(C)S(=O)(=O)c1cn(C)cn1	-20.7	64.6	2.3	·	·	·	·
O=C(C[C@@H]1C[C@@H]2c3cc(NS(=O)(=O)c4ccccc4)ccc3O[C@@H]2[C@H](CO)O1)NC1CCCCC1	-4.4	-41.4	·	·	·	·	·
COc1ccc(S(=O)(=O)N(C)C[C@@H]2OCCCC[C@H](C)Oc3ccc(NS(=O)(=O)c4ccccc4)cc3C(=O)N([C@@H](C)CO)C[C@@H]2C)cc1	·	68.3	-8.4	·	·	·	·
COc1ccc(S(=O)(=O)Nc2ccc3c(c2)C(=O)N([C@H](C)CO)C[C@@H](C)[C@H](CN(C)C(=O)Nc2ccc(C(F)(F)F)cc2)OCCCC[C@@H](C)O3)cc1	-50.9	58.6	10.2	·	·	·	·
CCC(=O)N1CC[C@@H]2[C@@H](CO)Nc3ccc(-c4ccc(C(=O)N(C)C)cc4)cc3[C@@H]21	-12.4	103.0*	3.6	104.0*	46.5	-40.4	-16.2
C[C@H](CO)N1C[C@H](C)[C@@H](CN(C)Cc2ccncc2)Oc2c(NC(=O)CCCCCC(=O)Nc3ccccc3N)cccc2C1=O	-29.4	46.1	·	·	·	·	·
CC(C)NC(=O)Nc1cccc2c1O[C@@H](CN(C)Cc1ccc(C(=O)Nc3ccccc3N)cc1)[C@@H](C)CN([C@@H](C)CO)C2=O	-19.5	·	-1.8	·	·	·	·
COc1ccccc1CNC(=O)C[C@H]1CC[C@H]2[C@@H](COC[C@@H](O)CN2Cc2cccc(-c3ccncc3)c2)O1	·	112.7*	-4.7	82.2	81.5	6.4	30.9*
CC(C)(C)[S@@](=O)N1Cc2cc(C(=O)NCc3ccncc3)nc(-c3cccc(-c4ccncc4)c3)c2[C@H]1CCO	-34.9	32.3	·	·	·	·	·
CCc1cnc(N2[C@H](CO)[C@@H](c3ccc(C#Cc4ccccc4F)cc3)[C@@H]2C#N)s1	-39.7	102.8*	15.5	96.1*	111.2*	-16.1	85.1*
COCC#Cc1cnc2c(c1)C(=O)N([C@@H](C)CO)C[C@@H](C)[C@H](CN(C)Cc1ccc(-c3ccccc3)cc1)O2	-44.2	120.5*	2.3	108.9*	62.0	45.9*	106.4*
CC(C)C#Cc1cnc2c(c1)C(=O)N([C@H](C)CO)C[C@@H](C)[C@H](CN(C)C(=O)Nc1ccc(F)cc1)O2	-40.7	63.2	-2.5	·	·	·	·
C[C@H](CO)N1C[C@H](C)[C@H](CN(C)C)Oc2cc(C#Cc3ccccn3)ccc2S1(=O)=O	14.7	·	3.3	·	·	·	·
COc1ccc(NC(=O)Nc2ccc3c(c2)C(=O)N([C@@H](C)CO)C[C@@H](C)[C@H](CN(C)S(=O)(=O)c2c(C)noc2C)OCCCC[C@H](C)O3)cc1	-48.9	-78.4	4.6	·	·	·	·
O=C(C1CC1)N1CC[C@@H]2[C@@H](CO)Nc3ccc(-c4ccc(F)cc4)cc3[C@@H]21	2.1	84.1	-10.5	·	·	·	·
Cc1ccc(-c2ccc([C@H]3[C@@H](CO)N4CCCCN(Cc5cncnc5)C[C@H]34)cc2)cc1	-8.3	18.4	-9.4	·	·	·	·
COc1ccc(S(=O)(=O)N(C)C[C@H]2Oc3c(NC(=O)c4cnccn4)cccc3C(=O)N([C@@H](C)CO)C[C@H]2C)cc1	-58.0	31.8	·	·	·	·	·
COCC#Cc1ccc2c(c1)O[C@H](CN(C)Cc1ccccc1F)[C@H](C)CN([C@H](C)CO)S2(=O)=O	-45.8	-0.9	-0.6	·	·	·	·
SMILES	Pf Dd2 inh	T cruzi growth-1	C diff HTS	T cruzi growth-2	T cruzi growth-3	NIH3T3 tox	3T3 cytotox 2
COc1ccccc1CNC(=O)C[C@@H]1CC[C@H]2[C@@H](COC[C@@H](O)CN2Cc2ccccc2)O1	2.6	·	1.8	·	·	·	·
O=S(=O)(c1ccc(F)cc1)N1CCCCN2[C@H](CO)[C@@H](c3ccc(C#CC4CC4)cc3)[C@H]2C1	-52.3	93.7	14.9	·	·	·	·
O=C(Nc1ccccc1F)N1CCCCN2[C@H](CO)[C@H](c3ccc(C#Cc4cccnc4)cc3)[C@H]2C1	-48.5	100.8*	1.5	108.9*	64.1	26.8	69.5*
O=C(C[C@@H]1CC[C@@H](NC(=O)NC2CCCCC2)[C@@H](CO)O1)NCc1ccccc1	0.2	6.0	-1.0	·	·	·	·
C[C@@H]1CN([C@@H](C)CO)C(=O)c2cccc(NC(=O)c3ccc(-c4nccs4)cc3)c2O[C@H]1CN(C)C(=O)Nc1ccc(F)cc1	-27.1	4.3	-2.9	·	·	·	·
C[C@H](CO)N1C[C@H](C)[C@H](CN(C)Cc2ccccc2)Oc2ncc(C#CC3(O)CCCC3)cc2C1=O	-4.4	101.7*	-0.9	45.8	41.9	9.5	18.6
O=C(C[C@@H]1CC[C@@H](NS(=O)(=O)c2ccc(F)cc2)[C@@H](CO)O1)N1CCN(c2ccccc2)CC1	3.5	62.3	-1.7	·	·	·	·
C[C@@H]1CCCCO[C@@H](CN(C)C(=O)CCCN(C)C)[C@H](C)CN([C@@H](C)CO)C(=O)c2cc(N(C)C)ccc2O1	24.3	27.5	-2.0	·	·	·	·
CCNC(=O)Nc1ccc2c(c1)C(=O)N(C)[C@@H]1CC[C@@H](CC(=O)N[C@@H](C)c3ccccc3)O[C@H]1CO2	·	61.5	23.9	·	·	·	·
CO[C@@H]1CN(C)C(=O)c2cc(NC(=O)Nc3cc(F)ccc3F)ccc2OC[C@@H](C)NC[C@H]1C	-28.8	51.9	·	·	·	·	·
COc1ccc(S(=O)(=O)Nc2ccc3c(c2)C(=O)N([C@H](C)CO)C[C@H](C)[C@H](CN(C)S(=O)(=O)c2ccc(OC)cc2)OCCCC[C@H](C)O3)cc1	-57.8	99.8*	-2.8	109.3*	64.3	1.8	8.6
C[C@@H]1CN([C@H](C)CO)S(=O)(=O)c2ccc(C3=CCCCC3)cc2O[C@H]1CN(C)Cc1ccncc1	-72.0	118.5*	12.3	93.7	98.5*	66.6*	104.1*
Cc1ccc(S(=O)(=O)NCC[C@H]2CC[C@@H](NC(=O)c3cccnc3)[C@H](CO)O2)cc1	10.3	11.3	0.5	·	·	·	·

Assay outcomes from PubChem.
